# Experimental data: PubChem BioAssay (NCI)
# The panel holds about 83,000 compounds, 20% with a hit somewhere; the sample as a whole holds those more often.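 Single-dose data. Exposure time 48 hours. Values below 10 considered active.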 Calls of active or inactive are those of the source.
# Tested on: OVCAR-3 ovarian
# Assay: NCI-60 one-dose screen, 48 h (100 = growth as untreated, 0 = no growth, -100 = all killed)
# Settings: 10 µM unless noted
# Procedure: Growth inhibition of the OVCAR-3 human tumor cell line is measured as a screen for anti-cancer activity. Cells are grown in 96 well plates and exposed to the test compound for 48 hours. Compounds are tested at a single concentration, which is 10^-5 M for most compounds. The reported endpoint is percent growth (GI% or GIPRCNT), where numbers from 0 - 100% represent growth inhibition, and numbers from -100% - 0 represent cell death. For example, a value of 40 represents 60% growth inhibition. A value of 0 means no net growth occurred over the course of the experiment. A value of -40 indicates 40% of cells at the beginning of the experiment died by the end of the experiment. A value of -100 means all cells are dead at the end of the experiment.
# NCI-60 Human Tumor Cell Lines Screen was performed using the standard one-dose NCI protocol, which is described in more detail at https://dtp.cancer.gov/discovery_development/nci-60/default.htm.
# Compounds with GIPRCNT values below 10 were considered active. Activity score was based on GIPRCNT using the following formula: […]
# Score is 0 for GIPRCNT values of 100 or above, 50 for GIPRCNT values of 0, and 100 for GIPRCNT values of -100.
row,SMILES,growth
1,CCN1C(=O)N(CC)C2Nn3c(s/c(=C4\C(=O)N(C)c5ccccc54)c3=O)=NC21 (stereo not given),8.52% (active)
2,CC(C)Sc1nc(NNC(N)=S)c(C#N)c(-c2ccc(F)cc2)n1,113% (inactive)
3,Cc1ccc(-n2c(-c3ccccc3)c(-c3ccccc3)c3c(SCC(=O)n4[nH]c(N)cc4=O)ncnc32)cc1,91.9% (inactive)
4,COc1cc(/C=N/NC(=O)Cn2c(C(C)C)nc3ccccc32)ccc1O,108% (inactive)
5,CN(C)CCC=C1c2ccccc2C(C)(C)c2ccccc21,80.1% (inactive)
6,Oc1c(CN2CCCC2)cc(COCc2ccc(Br)cc2)c2cccnc12,-4.02% (active)
7,Cc1occc1-c1n[nH]c(=S)n1N1C(=O)CSC1=S,103% (inactive)
8,CC1OC(O[C@H]2/C=C/C=C/C=C/C=C/C=C/C=C/C=C/[C@H](C)[C@@H](O)[C@@H](C)[C@H](C)OC(=O)CC(O)CC(O)CCC(O)C(O)CC(O)C[C@]3(O)C[C@H](O)C(C(=O)O)C(C2)O3)C(O)[C@H](N)C1O (stereo not given in full),-42.3% (active)
9,O=C(N/N=C/C=C/c1ccc([N+](=O)[O-])o1)c1cc2ccccc2cc1O,-54.8% (active)
10,COc1ccc(NC(=O)c2nc(-c3cc(OC)c(OC)c(OC)c3)n(-c3cccc4ccccc34)n2)cc1OC,27.7% (inactive)
11,COc1cc(-c2nn(-c3ccccc3)cc2-c2ccnc(NCCNS(=O)(=O)c3ccc(Cl)cc3)n2)ccc1Cl,35.1% (inactive)
12,Cn1ccc2c(c1=O)C(=O)c1nccc3c1c-2nc1ccccc13,-96.3% (active)
13,COc1cc(C(=O)c2cc(C)c3[nH]c4ccc(Cl)cc4c3c2C)cc(OC)c1OC,-35.7% (active)
14,CC/C=C1/C(=O)C=C[C@@H]1C/C=C\CCCC(=O)O,82.2% (inactive)
15,N#Cc1c2c(nn(-c3ccccc3)c1=O)C(O)=C([N+](=O)[O-])C(c1ccccc1)C2 (stereo not given),76.4% (inactive)
16,CCOC(=O)c1c(-c2ccc(Cl)cc2)c(C#N)c(=O)n(-c2ccccc2CC)c1N,87.8% (inactive)
17,CCn1c(C)nc2cc(C(N)=O)ccc21,105% (inactive)
18,NS(=O)(=O)c1ccc(-n2nc(C(=O)N/N=C\c3ccc(F)cc3)cc2-c2ccc(Cl)cc2)cc1,99.8% (inactive)
19,Cc1ccc(-c2cc3c(cc2O)C2CCCCC2(N2CCOCC2)O3)cc1 (stereo not given),110% (inactive)
20,O=Cc1ccc(O)c2ncccc12,-15.2% (active)

row,SMILES,growth
1,O=c1ssc(Cl)c1-c1ccccc1,126% (inactive)
2,CSc1n(Cc2ccc3ccccc3c2)c(C)c[n+]1Cc1ccc2ccccc2c1,-41.9% (active)
3,O=c1ccn2nc3ccccc3c2[nH]1,117% (inactive)
4,COc1ccc(N=C(c2ccccc2)C2C(=O)c3ccccc3C2=O)cc1,82.3% (inactive)
5,CC1O[C@@H](OC2[C@H](OC(=O)/C=C/c3ccc(O)c(O)c3)C(COC3O[C@H](C)C(O)C(O)[C@@H]3O)O[C@@H](OCCc3ccc(O)c(O)c3)[C@H]2O)[C@@H](O)C(O)[C@H]1O (stereo not given in full),108% (inactive)
6,COc1cccc(/C=C/C(=O)c2c(C)nc3ccccc3c2/C=C/c2ccc(C)cc2)c1OC,52.4% (inactive)
7,O=C(CCCCCCSc1nc(-c2ccccc2)cc(-c2ccc(Cl)cc2)n1)NO,25.2% (inactive)
8,COc1cccc(-c2nn(-c3ccccc3)cc2-c2ccnc(NCCNC(=O)Nc3ccccc3)c2)c1,55.8% (inactive)
9,COc1ccc(-c2nc3c(N)c(CO)c(C)nc3o2)cc1,103% (inactive)
10,N=C1C(c2nc(-c3ccc(Br)cc3)cs2)=C(O)CN1CC1CCCO1 (stereo not given),105% (inactive)
11,C#CCOc1nc(C)cc(C)c1C#N,110% (inactive)
12,O=S(=O)(Nc1cccc(Cl)c1)c1ccc(-c2cnc(C3CC3)o2)cc1,-9.95% (active)
13,CCCCCc1nc2c(c3c1CCCC3)CCCC2,69.8% (inactive)
14,Cc1nc2ccccc2c(/C=C/c2ccc(Cl)cc2)c1C(=O)/C=C/c1ccc(F)cc1,-19.2% (active)
15,COc1cc(C2CC(=O)Nc3c2c(C)nn3-c2nc3ccccc3[nH]2)c(OC)c(OC)c1OC (stereo not given),12.2% (inactive)
16,O=S(=O)(O)c1ccc(N/N=C/c2ccccc2Cl)cc1,119% (inactive)
17,NC[C@H](O)c1ccc(O)c(O)c1,108% (inactive)
18,COC(=O)c1ccc(C2Nc3ccc(S(=O)(=O)Nc4ccc(C)c(C)c4)cc3C3OCCC23)cc1 (stereo not given),79.1% (inactive)
19,CCOC(=O)c1c2ncccc2n2c(=O)n(-c3ccccc3C)nnc12,135% (inactive)
20,O=c1c2cc(F)ccc2sc2c(NCCN3CCCCC3)nc3ccccc3c12,31.5% (inactive)
